The values below come from PubChem BioAssay (Tox21).

The nature of experiment [1]: A CellTox Green Cytotoxicity Assay to monitor cytotoxicity in HepG2 cells - 16 hour (AID 1224876). Also: nearly all actives have a fitted effect of over 45% in size. An outline of the steps:
(§1)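 HepG2, 600 cells/well premixed w/ CellTox Green; 5 h settle, 37 C/5% CO2; pintool cpd add (DMSO); 37 C, 40 h; fluorescence read at 0, 8, 16, 24, 32, 40 h.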

Experiment [2] can be described thus: qHTS RealTime-Glo MT Cell Viability Assay in HepG2 cells - 32 hour (AID 1224877). Also: nearly all actives have a fitted effect of over 55% in size. An outline of the steps:
(§2)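 Real-time, nonlytic viability: 600 HepG2 cells/well mixed with NanoLuc enzyme plus prosubstrate; 5 h settle, compound (DMSO) added by pintool; luminescence monitored over 40 h at 37 C.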

Experiment [3] in a line: A CellTox Green Cytotoxicity Assay to monitor cytotoxicity in HepG2 cells - 24 hour (AID 1224878). Also: nearly all actives have a fitted effect of over 45% in size. The essentials: as §1
The nature of experiment [4]: A CellTox Green Cytotoxicity Assay to monitor cytotoxicity in HepG2 cells - 40 hour (AID 1224879). Also: nearly all actives have a fitted effect of over 40% in size. The essentials:
as §1

A short description of experiment [5]: qHTS RealTime-Glo MT Cell Viability Assay in HEK293 cells - 0 hour (AID 1224880). Also: top concentration of the series differs between compounds; nearly all actives have a fitted effect of over 45% in size. The essentials:
(§3)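 Luminescence readout at each listed time point; HEK293, 600 cells/well, RealTime-Glo MT reagent added with cells; compounds pinned (23 nL in DMSO) after 5 h at 37 C; continuous culture at 37 C.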

The nature of experiment [6]: A CellTox Green Cytotoxicity Assay to monitor cytotoxicity in HEK293 cells - 32 hour (AID 1224881). Also: nearly all actives have a fitted effect of over 40% in size. The essentials: (§4)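 Read-out: fluorescence of a cell-impermeant cyanine dye staining DNA of dead cells, proportional to cytotoxicity. HEK293, 600 cells/well with reagent, compound (23 nL DMSO) added after 5 h; reads at 0, 8, 16, 24, 32, 40 h.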
Experiment [7] in a line: A CellTox Green Cytotoxicity Assay to monitor cytotoxicity in HepG2 cells - 0 hour (AID 1224882). Also: nearly all actives have a fitted effect of over 35% in size. The essentials: as §1
Experiment [8] is described as follows: A CellTox Green Cytotoxicity Assay to monitor cytotoxicity in HepG2 cells - 32 hour (AID 1224883). Also: nearly all actives have a fitted effect of over 50% in size. An outline of the steps:
as §1

Experiment [9] can be described thus: A CellTox Green Cytotoxicity Assay to monitor cytotoxicity in HEK293 cells - 8 hour (AID 1224884). Also: nearly all actives have a fitted effect of over 35% in size. An outline of the steps:
as §4

Experiment [10] in a line: qHTS RealTime-Glo MT Cell Viability Assay in HepG2 cells - 16 hour (AID 1224885). Also: nearly all actives have a fitted effect of over 50% in size. The essentials:
as §2

Experiment [11] in a line: qHTS RealTime-Glo MT Cell Viability Assay in HEK293 cells - 24 hour (AID 1224886). Also: nearly all actives have a fitted effect of over 50% in size. Also: potency is read from the fitted curve at half-maximal effect. As to activity change, negative = cytotoxicity: top concentration of the series differs between compounds. An outline of the steps: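 Cells + reagent dispensed (600 cells/well, HEK293) → 5 h at 37 C/5% CO2 → 23 nL compound in DMSO pinned → 40 h at 37 C → luminescence read at 0, 8, 16, 24, 32, 40 h.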
Experiment [12] can be described thus: qHTS RealTime-Glo MT Cell Viability Assay in HEK293 cells - 8 hour (AID 1224887). Also: nearly all actives have a fitted effect of over 50% in size. Also: potency is read from the fitted curve at half-maximal effect. As to activity change, negative = cytotoxicity: top concentration of the series differs between compounds. An outline of the steps:
as §3

Experiment [13] can be described thus: A CellTox Green Cytotoxicity Assay to monitor cytotoxicity in HEK293 cells - 16 hour (AID 1224888). Also: nearly all actives have a fitted effect of over 35% in size. The essentials: as §4
A short description of experiment [14]: qHTS RealTime-Glo MT Cell Viability Assay in HepG2 cells - 0 hour (AID 1224889). Also: nearly all actives have a fitted effect of over 50% in size. An outline of the steps:
as §2

Experiment [15] in a line: A CellTox Green Cytotoxicity Assay to monitor cytotoxicity in HepG2 cells - 8 hour (AID 1224890). Also: nearly all actives have a fitted effect of over 45% in size. An outline of the steps: as §1
Experiment [16] in a line: qHTS assay to identify small molecule antagonists of the estrogen receptor alpha (ER-alpha) signaling pathway using the BG1 cell line in the presence of 0.1 nM 17-beta-estradiol - cell viability counter screen (AID 1259241). Also: nearly all actives have a fitted effect of over 40% in size. The essentials:
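Cells were plated and left 24 hr, compounds in DMSO were pinned in, 17beta-estradiol was added to 0.1 nM final, and after 22 hr CellTiter-Fluor reagent was added for 30 min before fluorescence was read.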

A short description of experiment [17]: qHTS assay to identify small molecule antagonists of the androgen receptor (AR) signaling pathway using the MDA cell line in the presence of 0.5 nM R1881 - cell viability counter screen (AID 1259242). Also: nearly all actives have a fitted effect of over 45% in size. The essentials: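 Live-cell protease fluorescence, CellTiter-Fluor, 30 min at 37C. Cells: MDA-kb2, 3,000/well, preincubated 5 hr. Compounds plus 0.5 nM R1881 final, 16 hr, 37C, 0% CO2.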

The target in experiment [18] is Estrogen receptor (Homo sapiens) (UniProt P03372). The experiment in a line: qHTS assay to identify small molecule antagonists of the estrogen receptor alpha (ER-alpha) signaling pathway using the BG1 cell line in the presence of 0.1 nM 17-beta-estradiol (AID 1259244). Also: nearly all actives have a fitted effect of over 50% in size. The essentials:
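Luminescence after ONE-Glo (30 min, room temperature) measured ERE-luciferase activity in VM7Luc4E2 cells treated 22 h with compound and 0.1 nM final 17beta-estradiol as stimulator.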

Experiment [19] is described as follows: qHTS assay to identify small molecule phospholipidosis (PLD) inducers (AID 1259344; active = well fitted curve in the direction sought with a large enough effect; an effect the other way counts as inactive or inconclusive). An outline of the steps:
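Phospholipid accumulation was scored by imaging: fixed, Hoechst-counterstained HepG2 cells stained with LipidTOX Red after 24 h compound exposure at 37 C. Read-outs were pit count and pit intensity per well or per cell, with amiodarone and DMSO controls.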

The nature of experiment [20]: qHTS assay to identify small molecule HDAC inhibitors (AID 1259364). The essentials: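 HCT-116 (wild type), 1,500 cells/well, overnight; compound 2 hr 37C 5% CO2; HDAC-Glo I/II reagent 30 min RT; luminescence readout.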

Unmarked numbers belong to inactive results. Results filed as inconclusive are left out. The source made the active and inactive calls. Unless noted, calls follow the shape of the dose curve; as a rule, active = well fitted curve in the direction sought with a large enough effect in the repeat runs; inconclusive = weak or mixed curves; inactive = no such curve, though single readings can be large; an effect the other way counts as inactive or inconclusive.
% is scaled to controls: 0 for no effect and ±100 for the full control effect.

Estrogen receptor (Homo sapiens), sequence (P03372 whole entry, looked up): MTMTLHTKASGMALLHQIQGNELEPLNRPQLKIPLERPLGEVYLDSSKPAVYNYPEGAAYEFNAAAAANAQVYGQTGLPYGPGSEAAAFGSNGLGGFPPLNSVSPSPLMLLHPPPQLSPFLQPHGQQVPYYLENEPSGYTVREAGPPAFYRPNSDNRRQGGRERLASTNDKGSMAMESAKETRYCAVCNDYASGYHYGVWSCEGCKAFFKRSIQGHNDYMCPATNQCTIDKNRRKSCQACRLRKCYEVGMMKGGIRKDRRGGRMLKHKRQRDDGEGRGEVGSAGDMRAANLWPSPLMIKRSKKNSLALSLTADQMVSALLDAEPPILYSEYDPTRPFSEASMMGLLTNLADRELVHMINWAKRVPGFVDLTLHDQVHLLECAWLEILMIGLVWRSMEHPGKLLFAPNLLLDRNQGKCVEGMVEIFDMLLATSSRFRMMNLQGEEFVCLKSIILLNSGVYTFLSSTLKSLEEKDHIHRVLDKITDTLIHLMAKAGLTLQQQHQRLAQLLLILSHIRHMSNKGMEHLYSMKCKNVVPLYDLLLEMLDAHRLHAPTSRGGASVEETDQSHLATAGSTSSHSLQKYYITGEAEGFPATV

On to `Nc1ccc(/C=C/c2ccc(N)cc2S(=O)(=O)O)c(S(=O)(=O)O)c1`, for which the cytotoxicity increase is -10.5% [at 0.29 µM] in experiment [1]; -16.8% [at 0.29 µM] in experiment [4]; -0.592% [at 0.29 µM] in experiment [6]; -15.7% [at 0.29 µM] in experiment [8]; 0.921% [at 0.29 µM] in [9]; -4.57% [at 0.29 µM] in experiment [15]. The activity change, negative = cytotoxic in experiment [2] was -0.0646% [at 0.29 µM]; in experiment [10] it was 4.55% [at 0.29 µM]. Besides, the cytotoxicity in [3] is -13.6% [at 0.29 µM]; in [7], 1.07% [at 0.29 µM]. In addition, the activity change, negative = cytotoxicity in [5] is 3.48% [at 0.29 µM]; in experiment [11], 1.86% [at 0.29 µM]; in [12] it was 0.0792% [at 0.29 µM]; in experiment [14], 2.99% [at 0.29 µM]; in [16], -1.15% [at 0.349 µM]. Besides, the activity change in experiment [13] is 0.863% [at 0.29 µM, stronger effect = higher value]. Moreover, the viability change, negative = cytotoxic in experiment [17] is 2% [at 0.349 µM]. Moreover, the activity change, negative = inhibition is 6.51% [at 0.349 µM] in experiment [18] and 6.62% [at 0.349 µM] in experiment [20]. Also, in experiment [19], the molecule was classed as inactive.

On to `N#CCCOCCOCCC#N`, for which the Potency entry in experiment [1], in [3], in experiment [4], in experiment [6], in experiment [7] and in experiment [8] was “inactive” each time. Also, the Potency result in experiment [9], in experiment [11], in experiment [12], in experiment [13], in experiment [14] and in experiment [15] was “inactive” each time. Also, the Potency entry in experiment [16], in [17], in experiment [18] and in [20] was “inactive” in each case. Besides, the outcome in [2], in experiment [5] and in experiment [10] was inactive.

Turning to `COc1ccc(/C=N/NC(=O)c2ccncc2)cc1OC`, the Potency entry in experiment [1], in experiment [3], in experiment [4], in experiment [6], in experiment [7] and in experiment [8] was “inactive” each time. Moreover, the Potency result in [9], in experiment [11], in [12], in experiment [13], in [14] and in experiment [15] was “inactive” each time. Further, the Potency result in experiment [16], in experiment [17], in experiment [18] and in experiment [20] was “inactive” throughout. Also, the result in [2], in experiment [5], in experiment [10] and in experiment [19] was inactive.

Take `CCCCOC(=O)[C@@H](C)Oc1ccc(Oc2ccc(C(F)(F)F)cn2)cc1`: the Potency result in [1], in experiment [3], in experiment [4], in experiment [6], in experiment [7] and in experiment [8] was “inactive” throughout. The Potency entry in [9], in experiment [13], in experiment [14], in experiment [15], in [16] and in experiment [17] was “inactive” throughout. The Potency entry in [18] and in experiment [20] was “inactive” throughout. Besides, the outcome in experiment [2], in [5] and in experiment [10] was inactive. Further, the Potency in experiment [11] is 31.1 µM (active); in [12], 24.7 µM (active).

Consider `C=C[Si](C)(C)O[Si](C)(C)C=C`, for which the Potency entry in [1], in [3], in [4], in experiment [6], in experiment [7] and in [8] was “inactive” in each case. Moreover, the Potency result in experiment [9], in experiment [11], in experiment [12], in experiment [13], in [14] and in [15] was “inactive” throughout. The Potency entry in experiment [16], in experiment [17], in experiment [18] and in [20] was “inactive” each time. Besides, the result in experiment [2], in experiment [5] and in experiment [10] was inactive.

In the case of `Cc1cccc(Nc2ccncc2S(=O)(=O)NC(=O)NC(C)C)c1`, the Potency entry in experiment [1], in experiment [3], in [4], in experiment [6], in experiment [7] and in [8] was “inactive” in each case. Moreover, the Potency entry in [9], in experiment [11], in experiment [12], in [13], in experiment [14] and in experiment [15] was “inactive” throughout. Moreover, the Potency entry in experiment [16], in [17], in experiment [18] and in [20] was “inactive” throughout. Moreover, the outcome in experiment [2], in experiment [5], in [10] and in experiment [19] was inactive.
